Results on 14 compounds are retold here after PubChem BioAssay (NCI).

Test systems include RPMI-8226 leukemia; OVCAR-8 ovarian; OVCAR-5 ovarian; OVCAR-4 ovarian; SK-OV-3 ovarian; IGROV1 ovarian; OVCAR-3 ovarian; HS 578T breast; NCI/ADR-RES ovarian.
What all share (assay): NCI-60 one-dose screen, 48 h (100 = growth as untreated, 0 = no growth, -100 = all killed)
Holding throughout (conditions): 10 µM unless noted

SMILES strings stand for the structures. About 83,000 compounds went through this panel and 20% of them were active in at least one assay; those are over-represented in the sample as a whole.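 Activity criterion: percent growth below 10, measured after cells in 96-well plates were exposed to a single compound concentration for 48 hours.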 A number with no mark means an inactive call. The source made the active and inactive calls.

`O=C(/C=C/c1cccc(O)c1)c1cccc(-n2cc(-c3ccccc3)[nH]c2=O)c1`: the growth is -45.4% (active) in the test with RPMI-8226 leukemia; 9.12% (active) in the test on OVCAR-8 ovarian; -9.18% (active) in the test on OVCAR-5 ovarian; 20.2% in the test on OVCAR-4 ovarian; 106% with SK-OV-3 ovarian; -30.5% (active) in the test with IGROV1 ovarian. The growth was -28% (active) with OVCAR-3 ovarian, 46% in the test on HS 578T breast and 3.96% (active) in the test with NCI/ADR-RES ovarian.
Turning to `COc1cc(/C=C/C(=O)C(C(=O)/C=C/c2ccc(OC(=O)CCNc3nnc(C)s3)c(OC)c2)C(=O)CCNc2nnc(C)s2)ccc1OC(=O)CCNc1nnc(C)s1`, the growth is -75.2% (active) in the test with RPMI-8226 leukemia; 7.54% (active) in the test on OVCAR-8 ovarian; 37.1% in the test with OVCAR-5 ovarian; 35.9% in the test with OVCAR-4 ovarian; 45.4% in the test on SK-OV-3 ovarian; -37.6% (active) with IGROV1 ovarian. Moreover, the growth with OVCAR-3 ovarian was 2.15% (active); with HS 578T breast, 18.2%; with NCI/ADR-RES ovarian it was 31.8%.
In the case of `CCCCc1ccc(C(N)=O)nc1`, the growth in the test with RPMI-8226 leukemia is 88.6%; in the test with OVCAR-8 ovarian it was 107%; in the test with OVCAR-5 ovarian, 96.2%; in the test with OVCAR-4 ovarian it was 100%; in the test with SK-OV-3 ovarian it was 99.5%; in the test on IGROV1 ovarian, 19.4%. For the same compound, the values for the growth in the test on OVCAR-3 ovarian, in the test with HS 578T breast and with NCI/ADR-RES ovarian were 107%, -48.3% (active) and 106%, respectively.
Take `CCOc1cc(/C=C/C(=O)C(C(=O)/C=C/c2ccc(OC(=O)CNc3nc4ccccc4[nH]3)c(OCC)c2)C(=O)CNc2nc3ccccc3[nH]2)ccc1OC(=O)CNc1nc2ccccc2[nH]1`: the growth was -74.4% (active) in the test with RPMI-8226 leukemia; 9.36% (active) with OVCAR-8 ovarian; 11.5% in the test with OVCAR-5 ovarian; 26.9% in the test on OVCAR-4 ovarian; 29.4% in the test on SK-OV-3 ovarian; -33.2% (active) in the test with IGROV1 ovarian. For the same compound, the results for the growth with OVCAR-3 ovarian, with HS 578T breast and with NCI/ADR-RES ovarian were -2.21% (active), -4.12% (active) and 24.3%, respectively.
As to `O=c1ccn(C2CC=C(CO)O2)c(=O)[nH]1` (stereo not drawn), the growth was 84.5% in the test on RPMI-8226 leukemia; 103% in the test with OVCAR-8 ovarian; 102% in the test with OVCAR-5 ovarian; 110% in the test on OVCAR-4 ovarian; 102% in the test with SK-OV-3 ovarian; 86.2% in the test on IGROV1 ovarian. Further, the growth with OVCAR-3 ovarian was 107%; in the test with HS 578T breast, 112%; in the test on NCI/ADR-RES ovarian it was 116%.
As for `CO[C@H]1/C=C/O[C@@]2(C)Oc3c(C)c(O)c4c(O)c(c(/C=N/N5C(C)CN(Cc6ccc(C#N)cc6)CC5C)c(O)c4c3C2=O)NC(=O)/C(C)=C\C=C\[C@H](C)[C@H](O)[C@@H](C)[C@@H](O)[C@@H](C)[C@H](OC(C)=O)[C@@H]1C` (stereo partly drawn), the growth is -6.25% (active) in the test with RPMI-8226 leukemia; 49.7% with OVCAR-8 ovarian; 27.1% with OVCAR-5 ovarian; 39.7% in the test on OVCAR-4 ovarian; 18.5% with SK-OV-3 ovarian; 40.6% in the test on IGROV1 ovarian. In addition, the figures for the growth with HS 578T breast and with NCI/ADR-RES ovarian were 45.6% and 40.1%, respectively.
In the case of `COc1cc(-c2nnc(-c3nc(-c4cc(OC)c(OC)c(OC)c4)n4ccccc34)o2)ccc1N`, the growth was 39.6% in the test on RPMI-8226 leukemia; 50.8% in the test with OVCAR-8 ovarian; 106% in the test with OVCAR-5 ovarian; 76.5% with OVCAR-4 ovarian; 96% with SK-OV-3 ovarian; 56.4% with IGROV1 ovarian. The growth in the test with OVCAR-3 ovarian is 77.6%; with HS 578T breast, 44.2%; in the test on NCI/ADR-RES ovarian, 61.3%.
Take `COc1ccc(/C=C2\CCc3ccccc3C2=O)cc1`: the growth with RPMI-8226 leukemia was 82.1%; with OVCAR-8 ovarian, 90%; in the test on OVCAR-5 ovarian, 109%; in the test on OVCAR-4 ovarian, 89.6%; with SK-OV-3 ovarian, 102%; in the test on IGROV1 ovarian, 81.8%. The growth is 89.6% in the test on OVCAR-3 ovarian, 97.3% in the test on HS 578T breast and 60.5% in the test with NCI/ADR-RES ovarian.
`Cc1cc(C(=O)Nc2ccc3cc(CN4CCOCC4)ccc3n2)c(C)n1-c1ccccc1`: the growth is -21% (active) in the test on RPMI-8226 leukemia; 4.27% (active) in the test on OVCAR-8 ovarian; 83.1% in the test with OVCAR-5 ovarian; 6.66% (active) in the test with OVCAR-4 ovarian; 81.1% in the test on SK-OV-3 ovarian; 66.4% in the test on IGROV1 ovarian. Further, the growth in the test on OVCAR-3 ovarian is 26.7%; in the test on HS 578T breast it was 82.3%; in the test with NCI/ADR-RES ovarian it was -5.82% (active).
Take `COc1cc(/C=C/C(=O)CC(=O)/C=C/c2ccc(OC(=O)C3C4CC5CC(C4)CC3C5)c(OC)c2)ccc1OC(=O)C1C2CC3CC(C2)CC1C3` (stereo not drawn): the growth with RPMI-8226 leukemia was 112%; in the test with OVCAR-8 ovarian, 97.2%; in the test with OVCAR-5 ovarian it was 87.2%; with OVCAR-4 ovarian, 105%; in the test on SK-OV-3 ovarian it was 110%; in the test on IGROV1 ovarian, 33.3%. Besides, the values for the growth in the test with OVCAR-3 ovarian, with HS 578T breast and in the test on NCI/ADR-RES ovarian were 118%, 129% and 107%, respectively.
For the compound `CCOC(=O)CCC(=O)O[C@H]1[C@H](O[C@@H]2[C@@H](C)[C@H](O[C@H]3C[C@@](C)(OC)[C@@H](O)[C@H](C)O3)[C@@H](C)C(=O)O[C@H](CC)[C@@](C)(O)[C@H](O)[C@@H](C)C(=O)[C@H](C)C[C@@]2(C)O)O[C@H](C)C[C@@H]1N(C)C`, the growth with RPMI-8226 leukemia was 97.2%; in the test with OVCAR-8 ovarian it was 106%; in the test with OVCAR-5 ovarian, 106%; in the test with OVCAR-4 ovarian, 110%; with SK-OV-3 ovarian, 113%; in the test on IGROV1 ovarian it was 92.8%. Besides, the growth is 125% in the test with OVCAR-3 ovarian, 113% in the test with HS 578T breast and 108% in the test on NCI/ADR-RES ovarian.
`COc1cc(C(=O)c2cc3c(cc2C)OCO3)cc(OC)c1OC`: the growth in the test with RPMI-8226 leukemia was 39.1%; in the test with OVCAR-8 ovarian, 20.4%; in the test on OVCAR-5 ovarian, 43.1%; with OVCAR-4 ovarian it was 38%; in the test on SK-OV-3 ovarian, 11.1%; with IGROV1 ovarian, 25.1%. Also, the results for the growth in the test on OVCAR-3 ovarian, with HS 578T breast and in the test on NCI/ADR-RES ovarian were 5.31% (active), 44.3% and 15.3%, respectively.
For the compound `CC(=O)/C(=C/c1ccc(Cl)cc1)C(=O)c1ccccc1`, the growth in the test on RPMI-8226 leukemia was 34.8%; with OVCAR-8 ovarian, 89.2%; in the test with OVCAR-5 ovarian it was 111%; in the test on OVCAR-4 ovarian, 79.7%; with SK-OV-3 ovarian, 101%; in the test with IGROV1 ovarian, 91.6%. Also, the growth in the test with OVCAR-3 ovarian was 91.3%; with NCI/ADR-RES ovarian, 85.2%.
For `CCCCN=C(N)c1ccc(OCCSCCOc2ccc(C(N)=NCCCC)cc2)cc1`, the growth was 26.2% in the test on RPMI-8226 leukemia; 40.7% with OVCAR-8 ovarian; 84.1% in the test with OVCAR-5 ovarian; 50.8% with OVCAR-4 ovarian; 41% in the test on SK-OV-3 ovarian; 55.1% in the test on IGROV1 ovarian. In addition, the values for the growth in the test with HS 578T breast and in the test on NCI/ADR-RES ovarian were 47.4% and 90.9%, respectively.
